The supplement of paper PMC8975748
Where a name gives a salt, the structure may show the parent alone.

System: Saccharomyces cerevisiae BY4741 SeMeCo community
Test: z-score of subpopulation abundance vs DMSO median, subpopulation auxotrophic for HL; higher = larger share of this subpopulation than in DMSO controls
Details: 10 µM; 24 h; SM minimal medium; subpopulation (auxotrophy): HL
Procedure: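 Fluorescent four-plasmid SeMeCo (self-establishing metabolically cooperating S. cerevisiae BY4741 community; plasmids pH-mRuby2, pL-mWasabi, pU-eCFP, pM-TagRFP657) was grown 24 h in minimal SM medium with each Selleck FDA-approved drug at 10 µM in 384-well plates. Cells were fixed and imaged by high-content confocal microscopy. For each auxotrophic subpopulation (and the prototroph), a z-score gives the deviation from the DMSO vehicle-control population median.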

Point of comparison: `CCCC1CC(C(=O)NC(C(C)Cl)C2OC(SC)C(O)C(O)C2O)N(C)C1` (stereo not given) [Clindamycin alcoholate], “z-score of subpopulation abundance” value 1.2. Against it:
- CC(=O)O[C@H]1C[C@@H]2CC[C@@H]3[C@H](CC[C@@]4(C)[C@H]3C[C@H]([N+]3(C)CCCCC3)[C@@H]4OC(C)=O)[C@@]2(C)C[C@@H]1N1CCCCC1 [Vecuronium Bromide] — lower, -0.24
- CN(C)CCc1c[nH]c2ccc(CS(=O)(=O)N3CCCC3)cc12 [Almotriptan Malate] — lower, -0.69
- CCOC(=O)C1=C(COCCN)NC(C)=C(C(=O)OC)[C@@H]1c1ccccc1Cl [Levamlodipine] — higher, 2.19
- N/C(=N\N=C\c1ccc(Cl)cc1)N/N=C/c1ccc(Cl)cc1 [Robenidine Hydrochoride] — higher, 6.84
- C#C[C@]1(O)CC[C@H]2[C@@H]3CCC4=CC(=O)CC[C@@H]4[C@H]3C(=C)C[C@@]21CC [Etonogestrel] — lower, -0.29
- CCN(CC)CCOCCOC(=O)C1(c2ccccc2)CCCC1 [Pentoxyverine Citrate] — lower, -0.72
- NC(=O)OCC(COC(N)=O)c1ccccc1 [Felbamate] — lower, -0.42
- C[C@H](Nc1ncnc2nc[nH]c12)c1cc2cccc(Cl)c2c(=O)n1-c1ccccc1 [Duvelisib (IPI-145, INK1197)] — lower, 0.33
- C#C[C@]1(O)CC[C@H]2[C@@H]3CCC4=CC(=O)CC[C@@H]4[C@H]3CC[C@@]21CC [Levonorgestrel] — lower, -0.95
- NC[C@H]1O[C@H](O[C@H]2[C@H](O)[C@@H](O[C@H]3O[C@H](CO)[C@@H](O)[C@H](N)[C@H]3O)[C@H](N)C[C@@H]2N)[C@H](N)C[C@@H]1O [Tobramycin] — lower, -0.46
- CCN[C@@H]1C[C@H](N)[C@@H](O[C@H]2OC(CN)=CC[C@H]2N)[C@H](O)[C@H]1O[C@H]1OC[C@](C)(O)[C@H](NC)[C@H]1O [Netilmicin Sulfate] — lower, -0.24
- CO[C@H]1C[C@@H]2CC[C@@H](C)[C@@](O)(O2)C(=O)C(=O)N2CCCC[C@H]2C(=O)O[C@H]([C@H](C)C[C@@H]2CC[C@H](n3cnnn3)[C@H](OC)C2)CC(=O)[C@H](C)/C=C(\C)[C@@H](O)[C@@H](OC)C(=O)[C@H](C)C[C@H](C)/C=C/C=C/C=C/1C [Zotarolimus(ABT-578)] — higher, 15.7
- Oc1c(Br)cc(Br)c2cccnc12 [Broxyquinoline] — higher, 10.5
- O=C(O[C@H]1CN2CCC1CC2)N1CCc2ccccc2[C@@H]1c1ccccc1 [Solifenacin succinate] — lower, 0.67
- COc1cccc2c1C(=O)c1c(O)c3c(c(O)c1C2=O)C[C@@](O)(C(C)=O)C[C@@H]3O[C@H]1C[C@H](N)[C@H](O)[C@H](C)O1 [Daunorubicin HCl] — lower, 0.73
- Cc1cccc(C)c1NC(=O)C1CCCCN1C (stereo not given) [Mepivacaine HCl] — lower, -0.96
- CC[C@@H]1C(=O)OC[C@@H]1Cc1cncn1C [Pilocarpine HCl] — lower, -0.15
- O=C(O[C@@H]1C[C@@H]2C[C@H]3C[C@H](C1)N2CC3=O)c1c[nH]c2ccccc12 [Dolasetron Mesylate] — lower, 0
- CC[C@H]1OC(=O)[C@H](C)[C@@H](O[C@H]2C[C@@](C)(OC)[C@@H](O)[C@H](C)O2)[C@H](C)[C@@H](O[C@@H]2O[C@H](C)C[C@H](N(C)C)[C@H]2O)[C@](C)(O)C[C@@H](C)/C(=N\OCOCCOC)[C@H](C)[C@@H](O)[C@]1(C)O [Roxithromycin] — lower, 0.42
- CC[C@H]1OC(=O)C[C@@H](O)[C@H](C)[C@@H](O[C@@H]2O[C@H](C)[C@@H](O)[C@H](N(C)C)[C@H]2O)[C@@H](CCN2C[C@H](C)C[C@H](C)C2)C[C@@H](C)C(=O)/C=C/C(C)=C/[C@@H]1CO[C@@H]1O[C@H](C)[C@@H](O)[C@@H](OC)[C@H]1OC [Tilmicosin] — higher, 1.91
- CCOC(=O)c1c(CSc2ccccc2)n(C)c2cc(Br)c(O)c(CN(C)C)c12 [Arbidol HCl] — lower, -0.66
- Cc1ncc([N+](=O)[O-])n1CC(C)O (stereo not given) [Secnidazole] — lower, -0.51
- Cc1c(OCC(F)(F)F)ccnc1C[S+]([O-])c1nc2ccccc2[nH]1 (stereo not given) [Lansoprazole] — higher, 2.01
- CCOC(=O)C1=C[C@]2(CC)CCCN3CCc4c(n1c1ccccc41)[C@@H]32 [Vinpocetine] — lower, 0.11
- CCCc1nn(C)c2c(=O)[nH]c(-c3cc(S(=O)(=O)N4CCN(C)CC4)ccc3OCC)nc12 [Sildenafil Citrate] — lower, -0.89
- C#C[C@]1(O)CC[C@H]2[C@@H]3CCC4=CCCC[C@@H]4[C@H]3C(=C)C[C@@]21CC [Desogestrel] — lower, 0.58
- CC(=O)N1CCN(c2ccc(OCC3COC(Cn4ccnc4)(c4ccc(Cl)cc4Cl)O3)cc2)CC1 (stereo not given) [Ketoconazole] — lower, -0.6
- C[C@]12CC[C@@H]3c4ccc(O)cc4CC[C@H]3[C@@H]1CC[C@@H]2O [Estradiol] — lower, -0.05
- CO/N=C(\C(=O)N[C@@H]1C(=O)N2C(C(=O)OCOC(=O)C(C)(C)C)=C(/C=C\c3scnc3C)CS[C@H]12)c1csc(N)n1 [Cefditoren Pivoxil] — higher, 1.56
- O=C(Cn1cnnn1)N[C@@H]1C(=O)N2C(C(=O)O)=C(CSc3nncs3)CS[C@H]12 [Ceftezole] — lower, -0.41
- CCCCNc1ccc(C(=O)OCCN(C)C)cc1 [Tetracaine HCl] — lower, 0
- Cc1nc(Nc2ccc(F)cc2)nc(N2CCc3ccccc3C2C)c1C (stereo not given) [Revaprazan Hydrochloride] — lower, 0.35
- C[C@@H](O)[C@H]1C(=O)N2C(C(=O)O)=C(S[C@@H]3CN[C@H](C(=O)Nc4cccc(C(=O)O)c4)C3)[C@H](C)[C@H]12 [Ertapenem sodium] — lower, 0.1
- CCCCOc1cc(C(=O)NCCN(CC)CC)c2ccccc2n1 [Dibucaine HCl] — lower, -1.25
- C[C@]12CC[C@@H]3c4ccc(OC(=O)c5ccccc5)cc4CC[C@H]3[C@@H]1CC[C@@H]2O [Estradiol Benzoate] — lower, -0.31
- O=C(O)C1=C(CSc2nnnn2CS(=O)(=O)O)CS[C@@H]2[C@H](NC(=O)[C@H](O)c3ccccc3)C(=O)N12 [Cefonicid sodium] — lower, 0.41
- CO/N=C(\C(=O)N[C@@H]1C(=O)N2C(C(=O)O)=CCS[C@H]12)c1csc(N)n1 [Ceftizoxime] — lower, -0.85
- c1cnc2cc3c(cc2n1)[C@@H]1CNC[C@H]3C1 [Varenicline Tartrate] — lower, 0.16
- CCCCCCCCCCCCCCCCOP(=O)([O-])OCC[N+](C)(C)C [Miltefosine] — higher, 3.75
